Drawing on PubChem BioAssay, this text covers growth inhibition, inhibition and outcome for 19 compounds.

Test [1] can be described thus: antimalarial activity against Dd2 strain (AID 2302;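 active = growth inhibition above 50% at the single 2 µM test dose, taken to imply half-maximal potency below 2 µM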;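 note: 0% = DMSO untreated growth and 100% = chloroquine plus artemisinin killed control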). To be noted: P. falciparum Dd2 in RBCs, LDH growth readout, 72 h; at 2 µM; active compounds read high.
Test [2] in a line: HepG2 cytotoxicity, primary screen, cytotoxicity control for P. falciparum antimalarial project, cell-based, ATP luminescence (AID 2303;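 active = inhibition above 50%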;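 note: 0% = DMSO wells and 100% = digitonin-killed cells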). To be noted: HepG2 viability, 24-48 h, at 10 µM, active compounds read high.
Test [3] has as its target L-lactate dehydrogenase (Plasmodium falciparum (isolate CDC / Honduras)) (UniProt Q27743). In words: PfLDH activity inhibition – cell lysate, 3D7 strain, counter-screen for P. falciparum growth inhibition project (AID 2304).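 Note: 0% = vehicle and 100% = reference inhibitor.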 The following applies: P. falciparum 3D7 crude extract, LDH APAD/NBT absorbance; at 2 µM; active compounds read high. A general note: The purpose of a counterscreen is to sort out artefacts and off-target activity.

A short description of test [4]: inhibition of 3D7 malaria parasite growth – strain 3D7 (AID 2306).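 Note: 0% = DMSO wells and 100% = chloroquine plus artemisinin control wells.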 To be noted: P. falciparum 3D7 erythrocytic growth, LDH absorbance, 72 h; at 2 µM; active compounds read high.
In test [5] the target is Calcium-dependent protein kinase 1 (Plasmodium falciparum (isolate 3D7)) (UniProt P62344). Briefly: PfCDPK1 kinase inhibitors, biochemical, TCAMS library (AID 1159585; cut-off not given, nearly all actives have IC50 up to about 0.98 µM;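 note: inhibitors leave more ATP so luminescence rises with inhibition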). To be noted: recombinant PfCDPK1, Kinase-Glo ATP depletion luminescence. On the technique in general: Kinase-Glo reads ATP consumption through a luciferase reaction.
Calcium-dependent protein kinase 1 (Plasmodium falciparum (isolate 3D7)), sequence (P62344 whole entry, looked up): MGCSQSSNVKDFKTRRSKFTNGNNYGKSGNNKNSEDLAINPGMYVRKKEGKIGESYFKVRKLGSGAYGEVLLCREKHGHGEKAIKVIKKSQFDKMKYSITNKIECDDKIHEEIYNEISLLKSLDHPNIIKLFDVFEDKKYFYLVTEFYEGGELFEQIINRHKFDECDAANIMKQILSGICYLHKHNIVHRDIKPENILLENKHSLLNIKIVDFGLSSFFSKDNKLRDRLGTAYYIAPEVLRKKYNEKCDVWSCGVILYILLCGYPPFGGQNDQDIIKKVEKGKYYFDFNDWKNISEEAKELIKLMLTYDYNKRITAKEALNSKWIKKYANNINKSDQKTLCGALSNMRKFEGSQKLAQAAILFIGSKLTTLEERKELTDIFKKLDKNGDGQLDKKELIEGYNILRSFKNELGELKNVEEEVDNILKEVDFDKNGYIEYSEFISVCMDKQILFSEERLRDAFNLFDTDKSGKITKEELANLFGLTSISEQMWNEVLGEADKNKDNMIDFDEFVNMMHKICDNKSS
Test [6] addresses Plasmodium falciparum protein kinase 6 (PK6, PF3D7_1337100) (UniProt Q8IDW1). In words: PfPK6 kinase inhibitors, biochemical, TCAMS library (AID 1159586). The following applies: recombinant PfPK6, Kinase-Glo ATP depletion luminescence.
Test [7] has as its target Protein kinase 7 (PK7), Plasmodium falciparum 3D7 (PF3D7_0213400) (UniProt Q7YTF7). In words: inhibition of Plasmodium PK7 catalytic activity – biochemical, TCAMS antimalarial set, Kinase-Glo luminescence (AID 1159587). The following applies: recombinant PfPK7, Kinase-Glo ATP depletion luminescence.
Test [8] has as its target Calcium-dependent protein kinase 4 (Plasmodium falciparum (isolate 3D7)) (UniProt Q8IBS5). In words: PfCDPK4 kinase inhibitors, biochemical, TCAMS library (AID 1159588; cut-off not given, nearly all actives have IC50 up to about 0.91 µM). To be noted: recombinant PfCDPK4, Kinase-Glo ATP depletion luminescence.

Values without a mark were called inactive. For some assays here: Results with a measured potency or affinity are listed apart. Activity calls are given as the source filed them. Unless noted, the rule behind the calls is not given here.

What is called inhibition is the change of the read-out against control, counted positive when it falls.

Calcium-dependent protein kinase 4 (Plasmodium falciparum (isolate 3D7)), sequence (Q8IBS5 whole entry, looked up): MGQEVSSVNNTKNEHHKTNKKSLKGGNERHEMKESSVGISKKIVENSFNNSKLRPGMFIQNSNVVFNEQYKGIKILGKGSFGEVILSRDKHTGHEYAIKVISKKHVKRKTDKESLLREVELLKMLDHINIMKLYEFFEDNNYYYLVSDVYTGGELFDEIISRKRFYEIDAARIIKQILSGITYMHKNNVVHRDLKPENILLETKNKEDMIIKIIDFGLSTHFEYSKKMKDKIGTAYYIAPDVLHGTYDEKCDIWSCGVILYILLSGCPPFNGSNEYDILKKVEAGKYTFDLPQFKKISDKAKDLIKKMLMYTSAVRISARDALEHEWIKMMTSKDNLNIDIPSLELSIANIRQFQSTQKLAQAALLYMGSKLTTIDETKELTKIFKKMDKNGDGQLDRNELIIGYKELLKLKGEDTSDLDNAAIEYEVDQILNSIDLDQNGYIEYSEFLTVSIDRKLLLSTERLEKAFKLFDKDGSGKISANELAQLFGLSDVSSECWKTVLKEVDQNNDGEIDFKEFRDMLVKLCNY
Plasmodium falciparum protein kinase 6 (PK6, PF3D7_1337100), sequence (Q8IDW1 1-305): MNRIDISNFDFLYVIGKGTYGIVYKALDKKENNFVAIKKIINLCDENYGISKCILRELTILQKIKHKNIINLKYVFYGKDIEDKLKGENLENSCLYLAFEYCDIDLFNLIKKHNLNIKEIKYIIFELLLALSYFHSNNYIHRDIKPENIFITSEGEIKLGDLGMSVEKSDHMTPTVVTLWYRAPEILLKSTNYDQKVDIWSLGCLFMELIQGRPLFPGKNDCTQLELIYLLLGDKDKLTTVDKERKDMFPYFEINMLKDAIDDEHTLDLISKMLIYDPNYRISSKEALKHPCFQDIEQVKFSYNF
L-lactate dehydrogenase (Plasmodium falciparum (isolate CDC / Honduras)), sequence (Q27743 whole entry, looked up): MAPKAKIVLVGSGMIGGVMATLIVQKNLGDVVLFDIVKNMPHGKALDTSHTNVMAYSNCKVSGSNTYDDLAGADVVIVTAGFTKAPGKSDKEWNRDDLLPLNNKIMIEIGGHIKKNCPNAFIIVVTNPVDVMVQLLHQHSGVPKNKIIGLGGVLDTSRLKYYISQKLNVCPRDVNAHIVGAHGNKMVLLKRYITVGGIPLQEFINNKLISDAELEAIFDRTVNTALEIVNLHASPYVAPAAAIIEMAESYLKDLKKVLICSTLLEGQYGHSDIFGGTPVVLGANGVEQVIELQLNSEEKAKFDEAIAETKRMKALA
Protein kinase 7 (PK7), Plasmodium falciparum 3D7 (PF3D7_0213400), sequence (Q7YTF7 1-343): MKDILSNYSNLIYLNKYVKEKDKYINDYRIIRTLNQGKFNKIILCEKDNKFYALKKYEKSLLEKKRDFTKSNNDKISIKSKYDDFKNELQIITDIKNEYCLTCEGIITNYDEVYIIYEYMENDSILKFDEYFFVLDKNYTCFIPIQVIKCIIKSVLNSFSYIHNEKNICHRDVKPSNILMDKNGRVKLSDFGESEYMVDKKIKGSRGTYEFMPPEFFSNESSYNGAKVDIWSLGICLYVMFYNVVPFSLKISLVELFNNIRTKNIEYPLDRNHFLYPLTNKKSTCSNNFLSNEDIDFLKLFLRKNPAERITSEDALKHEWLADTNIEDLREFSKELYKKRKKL

In the case of `Cc1[nH]c(C)c(-c2ccc(OCc3ccc(F)cc3)cc2)c(=O)c1Cl`, the figures for the growth inhibition in test [1] and in test [4] were 96% (active) and 95% (active), respectively. The inhibition in test [2] was -10%; in test [3], -1%. The result in test [5], in test [6], in test [7] and in test [8] was inactive.

Take `CCOc1cc(C(=O)NC2CCN(Cc3ccccc3)CC2)ccc1-c1nc2ccc(Cl)cc2[nH]1`: the growth inhibition in test [1] is 84% (active); in test [4], 101% (active). Moreover, the inhibition in test [2] is 10%; in test [3], -6%. Besides, the result in test [5], in test [6], in test [7] and in test [8] was inactive.

For `CN1CCN(CCCN(Cc2ccc(-c3cccc(CNCc4ccc5c(c4)OCO5)c3)cc2)C(=O)NC2CCCCC2)CC1`, the results for the growth inhibition in test [1] and in test [4] were 92% (active) and 95% (active), respectively. The inhibition in test [2] is 31%; in test [3] it was 4%. The result in test [5], in test [6], in test [7] and in test [8] was inactive.

As to `COC(=O)C(NC(=O)NC1CCN(c2ccnc(Nc3ccc(F)cc3)n2)C1)c1ccccc1` (configuration not stated), the growth inhibition in test [1] is 8%; in test [4], 87% (active). Moreover, the inhibition in test [2] is 11%; in test [3], -2%. In addition, the result in test [5], in test [6], in test [7] and in test [8] was inactive.

Consider `O=C(/C=C/c1ccc(Cl)c(Cl)c1)NCCCCCCN1CCCN(C(=O)Nc2ccc(F)c(F)c2)CC1`, for which the growth inhibition was 2% in test [1] and 89% (active) in test [4]. The inhibition in test [2] is 72% (active); in test [3], 4%. The result in test [5], in test [6], in test [7] and in test [8] was inactive.

As to `O=C(/C=C/c1ccc(C(F)(F)F)cc1)NCCCCCN1CCCN(C(=O)Nc2ccc(F)c(Cl)c2)CC1`, the growth inhibition in test [1] is 33%; in test [4] it was 101% (active). Moreover, the figures for the inhibition in test [2] and in test [3] were 33% and 0%, respectively. For the same compound, the outcome in test [5], in test [6], in test [7] and in test [8] was inactive.

In the case of `CO/C(=C\C=C\c1cc2cc(Cl)c(Cl)cc2[nH]1)C(=O)NCCCN1CCC(c2ccccc2)CC1`, the growth inhibition in test [1] is 92% (active); in test [4], 100% (active). The inhibition in test [2] was 33%; in test [3] it was -1%. Moreover, the result in test [5], in test [6], in test [7] and in test [8] was inactive.

Take `CC(C)C[C@H](NC(=O)c1cc2ccccc2s1)C(=O)N[C@H]1CCN(Cc2ccc(OC[C@@H]3CCCN3C)c(Cl)c2)C1`: the growth inhibition in test [1] is 81% (active); in test [4], 101% (active). The values for the inhibition in test [2] and in test [3] were 83% (active) and -4%, respectively. The outcome in test [5], in test [6], in test [7] and in test [8] was inactive.

Take `OCC1CCN(Cc2ccc(-c3cccc(-c4nc5ccc(F)cc5[nH]4)c3)cc2)CC1`: the growth inhibition is 25% in test [1] and 100% (active) in test [4]. For the same compound, the inhibition was 14% in test [2] and -3% in test [3]. Further, the result in test [5], in test [6], in test [7] and in test [8] was inactive.

For `Cc1[nH]c(C)c(-c2ccc(CCc3ccc(F)cc3F)cc2)c(=O)c1Cl`, the growth inhibition in test [1] is 97% (active); in test [4], 98% (active). The values for the inhibition in test [2] and in test [3] were 5% and -4%, respectively. The outcome in test [5], in test [6], in test [7] and in test [8] was inactive.

Regarding `N#Cc1cccc(CN(Cc2ccc(Cl)c(Cl)c2)S(=O)(=O)c2cccc([N+](=O)[O-])c2)c1`, the growth inhibition is 73% (active) in test [1] and 100% (active) in test [4]. The inhibition in test [2] was 3%; in test [3], -8%. Further, the result in test [5], in test [6], in test [7] and in test [8] was inactive.

Take `CCCc1cc(N2CCC(N3CCCC3)CC2)nc(Nc2ccc(Cl)cc2)n1`: the growth inhibition was 9% in test [1] and 96% (active) in test [4]. Also, the inhibition in test [2] is 29%; in test [3] it was -2%. For the same compound, the result in test [5], in test [6], in test [7] and in test [8] was inactive.

On to `CN(C)CCN(C)Cc1ccc(-c2ccc3c(Nc4ccc(Oc5ccccn5)cc4)ccnc3c2)o1`, for which the growth inhibition in test [1] and in test [4] was 100% (active) in each case. The inhibition in test [2] is 16%; in test [3], 6%. Moreover, the outcome in test [5], in test [6], in test [7] and in test [8] was inactive.

As for `NC(=O)c1cccc(Nc2nccc(Nc3ccc(Oc4cccc(Cl)c4)c(Cl)c3)n2)c1`, the values for the growth inhibition in test [1] and in test [4] were 12% and 93% (active), respectively. For the same compound, the figures for the inhibition in test [2] and in test [3] were -3% and 1%, respectively. In addition, the outcome in test [5], in test [6], in test [7] and in test [8] was inactive.

Regarding `CCc1c[nH]c2c(N3CCCCC3=O)cc(C(=O)N[C@@H](Cc3ccccc3)[C@H](O)CNCc3cccc(OC)c3)cc12`, the growth inhibition in test [1] was 99% (active); in test [4] it was 101% (active). The inhibition is 8% in test [2] and -1% in test [3]. In addition, the outcome in test [5], in test [6], in test [7] and in test [8] was inactive.

Consider `Fc1cc(Cl)ccc1Nc1ccnc(Nc2ccc3cn[nH]c3c2)n1`, for which the growth inhibition is 56% (active) in test [1] and 97% (active) in test [4]. For the same compound, the results for the inhibition in test [2] and in test [3] were 8% and -3%, respectively. The outcome in test [5], in test [6], in test [7] and in test [8] was inactive.

`CN1CCC(NCc2ccc(-c3cnc(NCc4ccccc4)nc3)cc2)CC1`: the values for the growth inhibition in test [1] and in test [4] were 64% (active) and 91% (active), respectively. Also, the inhibition in test [2] was 23%; in test [3], 4%. For the same compound, the result in test [5], in test [6], in test [7] and in test [8] was inactive.

On to `CC(=O)Nc1nc(C(=O)Nc2ccc(-c3cccc(-c4nc5ccccc5[nH]4)c3)cc2)cs1`, for which the growth inhibition in test [1] was 83% (active); in test [4], 99% (active). In addition, the inhibition is 68% (active) in test [2] and -10% in test [3]. The outcome in test [5], in test [6], in test [7] and in test [8] was inactive.

`COc1ccc(CNC2CCCC2)cc1-c1ccc(S(=O)(=O)NCCN2CCCC2)s1`: the growth inhibition is 17% in test [1] and 96% (active) in test [4]. For the same compound, the inhibition in test [2] is 17%; in test [3], -3%. Moreover, the outcome in test [5], in test [6], in test [7] and in test [8] was inactive.
